Here are results for 40 sequences from the OligoGym collection.
Further: reference of the scale not given here.

The first test addresses PML. Kind of test: pooled miR-30 sensor sort-seq; sequence = guide strand. The note with it: shRNA.
As for TATCTTTCTACATGGATGGAGT, the sensor-assay potency score (higher = more potent) is -0.448.
The same measure, in the same setting: in the case of TACAGCTGCATCTTTCCCCTGG it was 0.227; in that of TTTCTCGCCAGGTAGGTCTGGG, 0.0297; in that of TTGTATTGGAGACATCCTCTCC, -0.965.
As for TTCGGCATCTGAGTCTTCCGAG, the sensor-assay potency score (higher = more potent) is 0.322.
As to AAGTCTGAGAGTCACCTGCTGT, the sensor-assay potency score (higher = more potent) is -0.995.
The same measure, in the same setting: in the case of TTGTATTGGAGACATCCAGGTC it was -0.853.
Same read-out and setting: then TATTGGAGACATCCTCTCCATA, with -1.32; and TTCATTGTCAATCTTGAGGTCA, with 0.253.
Still for that read-out and setting: in the case of TCGTGCTTGAGGAACCACTGGT it was 0.0745; in that of TCCATCTTGATGACCTTCCTGG, -0.889.

The next test deals with PNPLA3. The description is as above. The note with it: shRNA.
As for TAGCAGCTCATCTCCCTCCAGC, the sensor-assay potency score (higher = more potent) was -1.05.
Same read-out and setting: in the case of TATCGCACGCCTCTGAAGGAAG it was -1.42; in that of TCTGCTTTGGTCTCTGCTGGAC, -0.599.
On the same count and under the same terms, then ATTACATAAGACATTATCCTAA, with -0.605.
On the same count and under the same terms, in the case of TAGCAAGTTGCAAATCTTGCTC it was -0.46.
Take TTCGTGGACTTGACTTTAGGGC: the sensor-assay potency score (higher = more potent) is -0.495.
Same read-out and setting: in the case of TAGAAGGGGATGAAGCAGGAAC it was -0.79; in that of TTTGCAGAGACCCTGTCGGAGG, -0.649; in that of TTACATAAGACATTATCCTAAT, -0.725.
The same measure, in the same setting: in the case of TTGCTTAAGTTGAAGGATGGAT it was -0.584; in that of TCTTGCTCATGTATCCACCTTT, -0.0736.
Still for that read-out and setting: in the case of TAAGACATTATCCTAATGGGTA it was -0.331.

A further test addresses POLG. The test is described as above. The note with it: shRNA.
TTCCTCATCATAGTCGGGGTGC registered a sensor-assay potency score (higher = more potent) of 0.36.
For the sequence TTTAGGTGTGACCCGCATCTGC, the sensor-assay potency score (higher = more potent) is -1.03.
Still for that read-out and setting: in the case of TTGAACATTTCTGACTCTGTGC it was 0.0886.
Regarding TATGGCACTATTGTCAGTGAGC, the sensor-assay potency score (higher = more potent) was -0.848.
Same read-out and setting: in the case of TTGGCTGCTATCCACAGACTGC it was -1.02.
On the same count and under the same terms, in the case of ATTACAGCTATTACCATCCTTG it was -0.0536; in that of TATTGAACATTTCTGACTCTGT, 0.187; in that of TTGTAGGCAAACATGCACCTGG, 0.0528.
For the sequence TAATCCAGTTCTTCTACCGTTT, the sensor-assay potency score (higher = more potent) was -0.468.
Same read-out and setting: then TTATTGAACATTTCTGACTCTG, with 0.362; and TTGTCCTGTAGTCCACACCGAT, with -1.34; and TTAAACTGCATTAGTAAGCGCT, with -0.404.

In another test the target is POLH. Described as above. The note with it: shRNA.
As to TTGTACTGTACAACTGCACAAG, the sensor-assay potency score (higher = more potent) is -0.852.
The same measure, in the same setting: then ATAACTTCTTAGCATCATCTGC, with -0.998.
In the case of TATTGTGTGAAATTCCAGCTGA, the sensor-assay potency score (higher = more potent) came to 0.557.
The same measure, in the same setting: in the case of TAGAAGCAGACTTTTCTGCTTA it was 0.259; in that of TTACAGTTCTTGATGACAGTAA, 0.425.
